In publication PMC5540273 (PLoS ONE, 2017):
Where two headings read alike, the source gives them in different places.

Columns and labels:
AAK1 = settings: n = 1
ABL1-nonphosphorylated = settings: concentration: 1 μM, replicates: in singlicate; n = 1
ABL1-phosphorylated = settings: concentration: 1 μM, replicates: in singlicate; n = 1
ABL2 = settings: concentration: 1 μM, replicates: in singlicate; n = 1
ACVR1B = settings: concentration: 1 μM, replicates: in singlicate; n = 1
ACVR1 = settings: concentration: 1 μM, replicates: in singlicate; n = 1
ACVR2A = settings: concentration: 1 μM, replicates: in singlicate; n = 1
ACVR2B = settings: concentration: 1 μM, replicates: in singlicate; n = 1
ACVRL1 = settings: concentration: 1 μM, replicates: in singlicate; n = 1
ADCK3 = tested on: T1, ADCK3; settings: concentration: 1 μM, replicates: in singlicate; n = 1
T1 construct: gene CABC1

[1] = concentration: 1 μM, replicates: in singlicate
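Note: KINOMEscan kinase panel screen.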

| SMILES | %Inh (AAK1; [1]) | %Inh (ABL1-nonphosphorylated) | %Inh (ABL1-phosphorylated) | %Inh (ABL2) | %Inh (ACVR1B) | %Inh (ACVR1) | %Inh (ACVR2A) | %Inh (ACVR2B) | %Inh (ACVRL1) | %Inh (ADCK3) | %Inh (AAK1; 1 µM) |
| --- | --- | --- | --- | --- | --- | --- | --- | --- | --- | --- | --- |
| O=C(Nc1ccccc1F)NC1CCN(c2ccnc(Nc3ccc(F)cc3)n2)CC1 [GSK1379800] | 17% | 0% | 0% | 12% | 0% | 6% | 0% | 0% | 0% | 1% | – |
| O=C(Nc1cccc(-c2nn3ccccc3c2-c2ccnc(Nc3cccc(F)c3)n2)c1)c1c(F)ccc(F)c1Cl [GSK357952] | 0% | 26% | 0% | 25% | 0% | 1% | 16% | 13% | 18% | 16% | – |
| Cc1cccc(Nc2nc(N[C@H]3CCNC3)ncc2C(N)=O)c1.Cl [GSK2197149] | – | 40% | 66% | 25% | 0% | 0% | 2% | 7% | 0% | 28% | 75% |
| O=C(Nc1cccc(-c2nn3ncccc3c2-c2ccnc(Nc3ccccc3)n2)c1)c1c(F)cccc1F [GSK198271] | 17% | 60% | 6% | 42% | 0% | 21% | 0% | 25% | 0% | 3% | – |
| CSc1cccc2c(-c3ccncn3)c(-c3ccc(F)cc3)nn12 [GW514786] | 0% | 0% | 0% | 12% | 43% | 0% | 0% | 7% | 0% | 68% | – |
| Cl.c1ccc(-c2ccc3c(Nc4ccc5[nH]ccc5c4)ccnc3c2)nc1 [GW440138] | 10% | 85% | 94.1% | 48% | 0% | 55% | 29% | 89% | 12% | 2% | – |
| Nc1ncc(-c2ccc3nccc(-c4ccncc4)c3c2)cc1S(=O)(=O)N1CCOCC1 [GSK1627798] | 18% | 0% | 0% | 13% | 0% | 0% | 0% | 0% | 0% | 49% | – |
| COc1cccc(C2=C(Nc3ccc(Cl)c(C(=O)O)c3)C(=O)NC2=O)c1 [SB-390769] | 9% | 11% | 100% | 16% | 0% | 15% | 100% | 5% | 0% | 0% | – |
| CN1CCN(CCCNc2nccc(-c3c(-c4ccc(F)cc4)nn4cc(C(F)(F)F)ccc34)n2)CC1 [GW621581] | 1% | 0% | 0% | 9% | 83% | 40% | 0% | 0% | 26% | 70% | – |
| CN(C)S(=O)(=O)c1cc(-c2ccc3nccc(-c4cccc(S(N)(=O)=O)c4)c3c2)cnc1N [GSK1669921] | 26% | 0% | 0% | 17% | 0% | 88% | 0% | 0% | 0% | 16% | – |
| Nc1ncnc2c1nc(-c1ccccc1)n2-c1ccccc1 [SKF-97293] | 0% | 8% | 0% | 2% | 7% | 0% | 4% | 0% | 14% | 11% | – |
